Compounds with a hit are over-represented: about 8.8% of the library has one in this group of screens.
KB-3-1 tox: qHTS assay for MDR1-selective chemotherapeutics: Primary screen using the parental adenocarcinoma cell KB-3-1. Potency, µM (doses to about 46.1 µM), hits mostly cytotoxic. 400,000 compounds, 1.4% hits. KB-3-1 viability, CellTiter-Glo ATP luminescence, 72 h; note: potency is the fitted concentration of half-maximal effect; nearly all actives have a fitted effect of over 60% in size
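Parental KB-3-1 viability, qHTS format: 72 h compound exposure, 37 °C; CellTiter-Glo; media-only wells and DMSO plates as controls; concentration-effect fits on corrected data.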
KB-V1 MDR tox: qHTS assay for MDR1-selective chemotherapeutics: Primary screen using the drug-selected MDR subline cells KB-V1; AID 1347076, 2019; KB-V1 MDR cells viability, CellTiter-Glo, 72 h; 400,000 compounds, 3.4% hits; Potency, µM (series often up to 46.1 µM), hits mostly cytotoxic; note: potency is the fitted concentration of half-maximal effect; nearly all actives have a fitted effect of over 60% in size
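Potencies derive from concentration-effect curves fitted to normalized luminescence (CellTiter-Glo) of KB-V1 cells treated for 72 h at 37 degrees C in phenol-red-free DMEM containing 10% FBS.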
IL1B secr inh: qHTS for Inhibitors of Inflammasome Signaling: IL-1-beta AlphaLISA Primary Screen. THP-1 LPS/ATP IL-1B secretion, AlphaLISA, 16 h; stronger effect = lower value. activity change, % at 57.5 µM. 360,000 compounds, 4.7% hits; in the data active = activity change below about -50%; inconclusive = mostly about -30% to -49%
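THP-1 cells pretreated 1 hr with compounds (up to 57.5 uM final), then stimulated with LPS (250 ng/mL final) plus ATP (1.25 mM final); secreted IL-1B measured by AlphaLISA after 16 hr, decreased signal indicating inhibition.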
HT1080-NT tox: qHTS for induction of synthetic lethality in tumor cells producing 2HG: qHTS for the HT-1080-NT fibrosarcoma cell line | HT-1080-NT fibrosarcoma viability, CellTiter-Glo ATP luminescence, 48 h | Potency, µM (doses to about 46.1 µM), for inactives: at the highest dose activity, negative = less viability, usual class: cytotoxic | 360,000 compounds, 1.6% hits | AID 686970, 2013;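 note: NT is the 2HG producing partner of a matched IDH1 knockdown line; potency is the fitted concentration of half-maximal effect; 0% = DMSO-treated cells and -100% = media-only wells without cells; nearly all actives have a fitted effect of over 55% in size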
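Toxicity toward the 2HG-producing NT line was scored as %Activity, normalised to DMSO and no-cell wells, from CellTiter-Glo luminescence after 48 hours' treatment.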
HT1080 IDH1KD tx: qHTS for induction of synthetic lethality in tumor cells producing 2HG: qHTS for the HT-1080-IDH1KD cell line | HT-1080 IDH1 knockdown viability, ATP luminescence, 48 h | 360,000 compounds, 2% hits | Potency, µM (series often up to 46.1 µM), for the others: at the top dose activity, negative = toxicity, actives largely listed as cytotoxic | AID 686971, 2013;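 note: potency is the fitted concentration of half-maximal effect; 0% = DMSO wells and -100% = cell-free medium wells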
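HT-1080-IDH1KD cells (IDH1 knocked down), 750/well in RPMI with 5% FBS, treated with compound 48 h at 37 degrees C. Viability by CellTiter-Glo luminescence, normalised to DMSO and no-cell wells; concentration-response curves classed.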
The depositor's hits bear a star; ! = not active in a repeat. Unless noted, calls come from the whole dose curve; as a rule, active = well fitted curve in the direction sought with a large enough effect; inconclusive = small, poorly fitted or top-dose-only effect, or another doubt; inactive = no such curve, though single readings can be large; an effect the other way counts as inactive or inconclusive. Unless noted, % is set by controls: 0 for no effect and ±100 for the full control effect.

O=S(=O)(c1cccc(NC(=S)Nc2ccc(Br)cc2Cl)c1)N1CCOCC1 was read as KB-3-1 tox inactive, KB-V1 MDR tox inconclusive, IL1B secr inh 27, HT1080-NT tox 0% and HT1080 IDH1KD tx -7%.
For CN1CCN(c2nnc(-c3ccc(Cl)cc3)c3ccccc23)CC1 the results were KB-3-1 tox inactive, KB-V1 MDR tox inactive, IL1B secr inh -16, HT1080-NT tox -21% and HT1080 IDH1KD tx -7%.
CC1CCN(S(=O)(=O)c2cccc3cccnc23)CC1 was read as KB-3-1 tox inactive, KB-V1 MDR tox inactive, IL1B secr inh 0, HT1080-NT tox -8% and HT1080 IDH1KD tx -5%.
Cc1ccc(S(=O)(=O)Cc2ccc(C(=O)N3CCN(c4cccc(Cl)c4)CC3)o2)cc1 was read as KB-3-1 tox inconclusive and KB-V1 MDR tox 5.8µM*.
For O=C(O)c1ccccc1NS(=O)(=O)c1ccc(NNC(=S)Nc2ccc(OC(F)F)cc2)c([N+](=O)[O-])c1 the results were KB-3-1 tox inconclusive, KB-V1 MDR tox inactive, IL1B secr inh -51*, HT1080-NT tox 0% and HT1080 IDH1KD tx -8%.
Screening COc1ccc(CNC(=O)c2ccc(N3CCCC3)c(NC(=O)NCc3ccc(F)cc3)c2)cc1 returned KB-3-1 tox inconclusive and KB-V1 MDR tox inactive.
Screening CC(=O)NC(=S)Nc1ccc(S(=O)(=O)Nc2nc(C)cc(C)n2)cc1 returned KB-3-1 tox inactive, KB-V1 MDR tox inactive, IL1B secr inh 29, HT1080-NT tox 15% and HT1080 IDH1KD tx 0%.
`Cc1cccc(C)c1OCc1cc(C(=O)N2CCC(c3ccncc3)CC2)no1` gave KB-3-1 tox inactive, KB-V1 MDR tox inactive, IL1B secr inh -68*, HT1080-NT tox inconclusive and HT1080 IDH1KD tx -19%.
`Clc1cccc(-c2nnc(SCc3nc4ccccc4[nH]3)n2Cc2ccco2)c1` gave KB-3-1 tox inactive, KB-V1 MDR tox inconclusive, IL1B secr inh -27, HT1080-NT tox -8% and HT1080 IDH1KD tx -27%.
`COc1ccc(C(=S)N2CCOCC2)cc1OC(=O)c1ccc([N+](=O)[O-])cc1[N+](=O)[O-]` gave KB-3-1 tox inactive, KB-V1 MDR tox inactive, IL1B secr inh -20, HT1080-NT tox -12% and HT1080 IDH1KD tx inconclusive.
For O=C(Nc1ccc(S(=O)(=O)Nc2ccc(F)cc2)cc1)c1ccc(CN2CCOCC2)cc1 the results were KB-3-1 tox 3.7µM*, KB-V1 MDR tox inconclusive, IL1B secr inh inconclusive, HT1080-NT tox -26% and HT1080 IDH1KD tx inconclusive.
Cc1ccc(NC(=O)CN(C)S(=O)(=O)c2ccc3c(c2)n(C)c(=O)c(=O)n3C)cc1F was read as KB-3-1 tox inactive and KB-V1 MDR tox inactive.
Screening CCCCNC(=O)[C@@H]1CC=C[C@@H]2CCN(Cc3ccc(Cl)c(Cl)c3)C(=O)[C@@H]21 returned KB-3-1 tox inconclusive, KB-V1 MDR tox inconclusive, IL1B secr inh -7, HT1080-NT tox 19% and HT1080 IDH1KD tx -9%.
For OC(c1cc(F)cc(Cl)c1)c1ncc(-c2ccccc2C(F)(F)F)[nH]1 (configuration not stated) the results were KB-3-1 tox inactive, KB-V1 MDR tox inactive, IL1B secr inh 21, HT1080-NT tox inconclusive and HT1080 IDH1KD tx -26%.
Screening Cc1ccsc1C(=O)OCC(=O)N(Cc1ccccc1)C(C)C returned KB-3-1 tox inconclusive, KB-V1 MDR tox inactive, IL1B secr inh 1, HT1080-NT tox 6% and HT1080 IDH1KD tx 5%.
Screening c1ccc(NC2=NCCN2CCCC2CCCCC2)cc1 returned KB-3-1 tox inactive, KB-V1 MDR tox inactive, IL1B secr inh -61*, HT1080-NT tox -27% and HT1080 IDH1KD tx -27%.
`COc1cccc(N2CCN(c3ncnc4c3nc3n4CCCCC3)CC2)c1` gave KB-3-1 tox 16µM* and KB-V1 MDR tox inconclusive.
CCOc1cc(N2CCOCC2)c(OCC)cc1NC(=O)c1ccc(S(=O)(=O)N2CC(C)OC(C)C2)cc1 (configuration not stated) was read as KB-3-1 tox inactive, KB-V1 MDR tox inactive, IL1B secr inh 13, HT1080-NT tox 6% and HT1080 IDH1KD tx 8%.
Cc1[nH]c2ccccc2c1C(=O)CSc1ccc(Cl)cc1 was read as KB-3-1 tox inactive, KB-V1 MDR tox inactive, IL1B secr inh -16, HT1080-NT tox 0% and HT1080 IDH1KD tx -19%.
For Fc1ccc(Nc2nc(N3CCOCC3)nc(N3CCOCC3)n2)cc1 the results were KB-3-1 tox inactive, KB-V1 MDR tox inactive, IL1B secr inh inconclusive, HT1080-NT tox 0% and HT1080 IDH1KD tx -4%.
`O=C(NCCc1ccccc1)C(=O)NCC1CCCN1S(=O)(=O)c1ccccc1` (configuration not stated) gave KB-3-1 tox inconclusive, KB-V1 MDR tox 12µM*, IL1B secr inh 0, HT1080-NT tox -25% and HT1080 IDH1KD tx inconclusive.
`CCc1nn(CC(=O)NCCCN2CCOCC2)c(=O)c2cc3c(OC)cccc3n12` gave KB-3-1 tox inactive, KB-V1 MDR tox inactive, IL1B secr inh inconclusive, HT1080-NT tox -1% and HT1080 IDH1KD tx -1%.
`C[C@@H]1CN([C@H](C)CO)C(=O)c2cc(NC(=O)Nc3ccc(C(F)(F)F)cc3)ccc2O[C@H]1CN(C)Cc1ccc(Cl)c(Cl)c1` gave KB-3-1 tox inconclusive, KB-V1 MDR tox inconclusive, IL1B secr inh -80*, HT1080-NT tox inconclusive and HT1080 IDH1KD tx inconclusive.
For COC(=O)c1cccc(NC(=O)c2cc3sccc3n2C)c1 the results were KB-3-1 tox inactive, KB-V1 MDR tox 9.2µM*, IL1B secr inh -16, HT1080-NT tox 3% and HT1080 IDH1KD tx 4%.
For CNc1nc2ccccc2n1/N=C/c1cccc(OC)c1OC the results were KB-3-1 tox inactive, KB-V1 MDR tox 8.2µM*, IL1B secr inh -6, HT1080-NT tox -1% and HT1080 IDH1KD tx -28%.
`CCCN1CNc2c(c(=O)[nH]c(=S)n2CCc2c(Cl)cccc2Cl)C1` gave HT1080-NT tox -4% and HT1080 IDH1KD tx -10%.
